In PubChem BioAssay (Tox21):
Inconclusive results are not listed. A call without a number means that no potency is given here. Values without a mark were called inactive. Calls of active or inactive are those of the source. Unless noted, calls come from the whole dose curve.

Assays:
[1] = qHTS assay to identify small molecule antagonists of the vitamin D receptor (VDR) signaling pathway - cell viability counter screen (AID 743225; active = well fitted curve in the direction sought with a large enough effect in the repeat runs; an effect the other way counts as inactive or inconclusive; note: nearly all actives have a fitted effect of over 50% in size)
Procedure, shortened: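 HEK293T VDR-bla; cpd + 1a,25-(OH)2D3 3 nM final, 16 h 37C/5% CO2; B/G FRET substrate 2 h RT; then CellTiter-Glo 30 min RT, luminescence.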

[2] = qHTS assay to identify small molecule agonists of the NFkB signaling pathway - cell viability counter screen (AID 1159515); note: series mostly up to about 61 µM; nearly all actives have a fitted effect of over 55% in size
Procedure, shortened: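 Viability in NFkB-bla ME-180 cells was measured by CellTiter-Glo luminescence, 30 min room temperature, in wells already treated 5 hr with compounds and read for reporter FRET.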

[3] = qHTS assay to identify small molecule agonists of the endoplasmic reticulum stress response signaling pathway (AID 1159516; active = well fitted activation curve with a large enough effect in the signal ratio in the repeat runs, not every such curve was filed as active; the % refers to the signal ratio)
Procedure, shortened: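 ER stress element reporter (bla) in HeLa. 1,500 cells/well, overnight attachment; 5 hr compound; 2 hr RT substrate; dual-emission fluorescence.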

[4] = qHTS assay to identify small molecule agonists of the endoplasmic reticulum stress response signaling pathway - cell viability counter screen (AID 1159517);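 note: HeLa cells carrying an ER stress response element beta-lactamase reporter; series mostly up to about 61 µM; nearly all actives have a fitted effect of over 50% in size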
Procedure, shortened: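 Counter-screen wells were identical to the reporter wells. Cells were plated at 1,500 per well and dosed for 5 hr, then read for luminescence 30 min after CellTiter-Glo addition.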

[5] = qHTS assay to identify small molecule antagonists of the retinoid-related orphan receptor gamma (ROR-gamma) signaling pathway - cell viability counter screen (AID 1159520; active = well fitted curve in the direction sought with a large enough effect in the repeat runs; an effect the other way counts as inactive or inconclusive; note: nearly all actives have a fitted effect of over 50% in size)
Procedure, shortened: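 Tet-on ROR gamma CHO cells were given compounds for 2 hr, then doxycycline hyclate at 1 uM final, and incubated 16 hr at 37 C. Viability was measured as ATP content by CellTiter-Glo luminescence.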

[6] = target: Nuclear receptor ROR-gamma (Homo sapiens) (UniProt P51449); experiment: qHTS assay to identify small molecule antagonists of the retinoid-related orphan receptor gamma (ROR-gamma) signaling pathway (AID 1159521; active = well fitted curve in the direction sought with a large enough effect in the repeat runs; an effect the other way counts as inactive or inconclusive;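 note: CHO cells with doxycycline inducible ROR-gamma driving an RORE luciferase reporter; top concentration of the series differs between compounds; nearly all actives have a fitted effect of over 50% in size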)
Procedure, shortened: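 Cells were plated, rested 4 h at 37 C, exposed to compounds for 2 h, then given 1 uM final doxycycline hyclate to induce RORγ expression. After 16 h, ONE-Glo luminescence from the ROR response element reporter was measured.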

[7] = qHTS assay to identify small molecule agonists of the AP-1 signaling pathway - cell viability counter screen (AID 1159525); note: nearly all actives have a fitted effect of over 55% in size
Procedure, shortened: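 AP-1-bla ME-180 cells in Opti-MEM with 0.5% dialyzed FBS, compound exposure 5 h at 37 C in 15-point titration. Viability read in the same wells as ATP content by CellTiter-Glo luminescence, normalised to tetra-n-octylammonium bromide and DMSO controls.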

[8] = qHTS assay to identify small molecule agonists of the AP-1 signaling pathway (AID 1159526)
[9] = target: Retinoic acid receptor RXR-alpha (Homo sapiens) (UniProt P19793); experiment: qHTS assay to identify small molecule agonists of the RXR signaling pathway (AID 1159527); note: nearly all actives have a fitted effect of over 35% in size; note: potency is the fitted concentration of half-maximal effect
Sequence of Retinoic acid receptor RXR-alpha (Homo sapiens) (P19793 whole entry, looked up): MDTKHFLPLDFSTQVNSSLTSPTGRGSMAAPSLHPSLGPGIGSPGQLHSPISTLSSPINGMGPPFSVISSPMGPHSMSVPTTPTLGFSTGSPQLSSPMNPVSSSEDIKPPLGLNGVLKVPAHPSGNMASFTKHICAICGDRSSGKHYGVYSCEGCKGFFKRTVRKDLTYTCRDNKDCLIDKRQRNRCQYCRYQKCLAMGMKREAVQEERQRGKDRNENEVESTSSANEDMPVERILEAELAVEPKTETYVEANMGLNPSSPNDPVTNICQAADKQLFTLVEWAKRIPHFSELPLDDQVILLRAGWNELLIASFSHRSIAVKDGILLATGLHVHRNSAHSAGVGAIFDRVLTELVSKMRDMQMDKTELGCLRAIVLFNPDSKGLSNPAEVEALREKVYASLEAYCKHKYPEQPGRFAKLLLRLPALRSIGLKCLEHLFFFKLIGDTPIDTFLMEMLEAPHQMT
Procedure, shortened: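 Cells plated at 2,000/well, rested 5 hr at 37 C, pin-dosed with DMSO compound solutions, incubated 16 hr, then loaded with B/G FRET substrate for 2 hr at RT before dual-emission fluorescence reading.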

[10] = qHTS assay to identify small molecule agonists of the RXR signaling pathway - cell viability counter screen (AID 1159529; active = well fitted curve in the direction sought with a large enough effect in the repeat runs; an effect the other way counts as inactive or inconclusive)
Procedure, shortened: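 Steps: seed RXR-alpha-UAS-bla HEK 293T cells in assay medium containing 2% charcoal-stripped FBS; incubate 5 hr; add compounds in DMSO; incubate 16 hr at 37 C; after the bla read, add CellTiter-Glo and read luminescence at 30 min.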

| Compound | outcome [1] | outcome [2] | Potency [3] | outcome [4] | outcome [5] | outcome [6] | outcome [7] | Potency [8] | Potency [9] | Potency [10] | activity, negative = cytotoxicity [5] | activity change, negative = inhibition [6] | viability change, negative = cytotoxic [7] | activation [8] | activity change, negative = cytotoxicity [10] |
| --- | --- | --- | --- | --- | --- | --- | --- | --- | --- | --- | --- | --- | --- | --- | --- |
| CCCC(C)C(O)CC (stereo not drawn) | inactive | inactive | inactive | inactive | inactive | inactive | inactive | inactive | inactive | inactive |  |  |  |  |  |
| Nc1ccc(C(=O)NCC(=O)O)cc1 | inactive | inactive | inactive | inactive | inactive | inactive | inactive | inactive |  | inactive |  |  |  |  |  |
| CC(=O)SCC(CC(=O)c1ccc(C)cc1)C(=O)O (stereo not drawn) | inactive | inactive | inactive | inactive | inactive | inactive | inactive | inactive | inactive | inactive |  |  |  |  |  |
| COC(=O)c1ccccc1Cl | inactive | inactive | inactive | inactive | inactive | inactive | inactive | inactive | inactive | inactive |  |  |  |  |  |
| C=CCn1cc[n+](C)c1 | inactive | inactive | inactive | inactive | inactive | inactive | inactive | inactive | inactive | inactive |  |  |  |  |  |
| CC(=O)SC[C@@H](C)C(=O)N1CCC[C@H]1C(=O)N[C@@H](Cc1ccccc1)C(=O)O | inactive | inactive | inactive | inactive | inactive | inactive | inactive | inactive | inactive | inactive |  |  |  |  |  |
| CC(C)C(=O)Nc1cccc(C2CN3CCSC3=N2)c1 (stereo not drawn) |  | inactive | inactive | inactive | inactive | inactive | inactive | inactive |  | inactive |  |  |  |  |  |
| CN(C)CCc1c[nH]c2ccc(C[C@H]3COC(=O)N3)cc12 | inactive | inactive | inactive | inactive | inactive | inactive | inactive | inactive |  | inactive |  |  |  |  |  |
| O=CN1CCCCC1 | inactive | inactive | inactive | inactive | inactive | inactive | inactive | inactive | inactive | inactive |  |  |  |  |  |
| CCCCCCCCC1CO1 (stereo not drawn) | inactive | inactive | inactive | inactive | inactive | inactive | inactive | inactive | inactive | inactive |  |  |  |  |  |
| CCN(CC)CC(=O)Oc1ccc(NC(C)=O)cc1 | inactive | inactive | inactive | inactive | inactive | inactive | inactive | inactive | inactive | inactive |  |  |  |  |  |
| CCOC(=O)[C@H](CCc1ccccc1)N[C@H]1CS[C@H](c2cccs2)CN(CC(=O)O)C1=O | inactive | inactive | inactive | inactive | inactive | inactive | inactive | inactive |  | inactive |  |  |  |  |  |
| CCCCC(CC)CCC(CC(C)C)OS(=O)(=O)O (stereo not drawn) | inactive | inactive | inactive | inactive | inactive | inactive | inactive | inactive | inactive | inactive |  |  |  |  |  |
| C/C=C(\C)C(=O)OC/C=C(\C)CCC=C(C)C | inactive | inactive | inactive | inactive | inactive | inactive | inactive | inactive | 21.9 µM (active) | inactive |  |  |  |  |  |
| N#CC1(N)CCCCC1 | inactive | inactive | inactive | inactive | inactive | inactive | inactive | inactive |  | inactive |  |  |  |  |  |
| O=C[C@@H](O)[C@H](O)[C@H](O)CO | inactive | inactive | inactive | inactive | inactive | inactive | inactive | inactive |  | inactive |  |  |  |  |  |
| CN1CCN(C(=O)C2CCCCC2)CC1 | inactive | inactive | inactive | inactive | inactive | inactive | inactive | inactive |  | inactive |  |  |  |  |  |
| CC(=O)OC1CCC(C(C)(C)C)CC1 (stereo not drawn) | inactive | inactive | inactive | inactive | inactive | inactive | inactive | inactive |  | inactive |  |  |  |  |  |
| COC(C)(C)CC(C)=O | inactive | inactive | inactive | inactive | inactive | inactive | inactive | inactive | inactive | inactive |  |  |  |  |  |
| C/C=C(\C)C=O | inactive | inactive | inactive | inactive | inactive | inactive | inactive | inactive | inactive | inactive |  |  |  |  |  |

| Compound | outcome [1] | outcome [2] | Potency [3] | outcome [4] | outcome [5] | outcome [6] | outcome [7] | Potency [8] | Potency [9] | Potency [10] | activity, negative = cytotoxicity [5] | activity change, negative = inhibition [6] | viability change, negative = cytotoxic [7] | activation [8] | activity change, negative = cytotoxicity [10] |
| --- | --- | --- | --- | --- | --- | --- | --- | --- | --- | --- | --- | --- | --- | --- | --- |
| CC(C)(C)C(=O)CCc1ccc(Cl)cc1 | inactive | inactive | inactive | inactive | inactive | inactive | inactive | inactive | inactive | inactive |  |  |  |  |  |
| O=C(CCBr)N1CCN(C(=O)CCBr)CC1 | inactive | inactive | inactive | inactive | inactive | inactive | inactive | inactive | inactive | inactive |  |  |  |  |  |
| COC(=O)N/N=C/c1c[n+]([O-])c2ccccc2[n+]1[O-] | inactive | inactive | inactive | inactive | inactive | inactive | inactive | inactive |  | inactive |  |  |  |  |  |
| CCOC(=O)COc1ccc2c(C)c(CCN(CC)CC)c(=O)oc2c1Cl | inactive | inactive | inactive | inactive | inactive | inactive | inactive | inactive | inactive | inactive |  |  |  |  |  |
| CNC(C)=O | inactive | inactive | inactive | inactive | inactive | inactive | inactive | inactive | inactive | inactive |  |  |  |  |  |
| COc1cc2nc(N3CCN(C(=O)C4CCCO4)CC3)nc(N)c2cc1OC (stereo not drawn) |  | inactive | inactive | inactive | inactive | inactive | inactive | inactive |  | inactive |  |  |  |  |  |
| C=CCCCCCCCCCCCCCC | inactive | inactive | inactive | inactive |  |  |  |  |  |  | 0.624% [at 19 µM] | -3.67% [at 19 µM] | 0.684% [at 15.8 µM] | -3.84% [at 15.8 µM] | -3.45% [at 15.8 µM] |
| CN(C)CCC[C@@]1(c2ccc(F)cc2)OCc2cc(C#N)ccc21 | inactive | inactive | inactive | inactive | inactive | inactive | inactive | inactive | inactive | inactive |  |  |  |  |  |
| CC12CCCC=C1C(=O)OC2=O (stereo not drawn) | inactive | inactive | inactive | inactive | inactive | inactive | inactive | inactive |  | inactive |  |  |  |  |  |
| COCc1nnc(-c2ccc[n+]([O-])c2)n1-c1c(Cl)c(Cl)cc2[nH]c(=O)c(=O)[nH]c12 | inactive | inactive | inactive | inactive | inactive | inactive | inactive | inactive |  | inactive |  |  |  |  |  |
| O=c1c(O)c(O)c1=O | inactive | inactive | inactive | inactive | inactive | inactive | inactive | inactive | inactive | inactive |  |  |  |  |  |
| C[C@@H]1CCC[C@H](C)N1CCCC(O)(c1ccccc1)c1ccccn1 (stereo partly drawn) | inactive | inactive | inactive | inactive | inactive | inactive | inactive | inactive | inactive | inactive |  |  |  |  |  |
| Cc1ccc(N)nc1 | inactive | inactive | inactive | inactive | inactive | inactive | inactive | inactive |  | inactive |  |  |  |  |  |
| OCCC(F)(F)C(F)(F)C(F)(F)C(F)(F)C(F)(F)C(F)(F)F | inactive | inactive | inactive | inactive | inactive | inactive | inactive | inactive | inactive | inactive |  |  |  |  |  |
| Cc1cc(=O)oc2cc(O[C@@H]3SC[C@@H](O)[C@H](O)[C@H]3O)ccc12 | inactive | inactive | inactive | inactive | inactive | inactive | inactive | inactive |  | inactive |  |  |  |  |  |
| C=COCCCCO | inactive | inactive | inactive | inactive | inactive |  | inactive | inactive | inactive | inactive |  |  |  |  |  |
| CC(=O)OC/C=C(/C)CCC=C(C)C | inactive | inactive | inactive | inactive | inactive | inactive | inactive | inactive |  | inactive |  |  |  |  |  |
| CC(C)OCCO | inactive | inactive | inactive | inactive | inactive |  | inactive | inactive | inactive | inactive |  |  |  |  |  |
| C=CCOC(=O)CCCCCCCC | inactive | inactive | inactive | inactive | inactive |  | inactive | inactive | 17.5 µM (active) | inactive |  |  |  |  |  |
| Cc1cccc(N)n1 | inactive | inactive | inactive | inactive | inactive |  | inactive | inactive | inactive | inactive |  |  |  |  |  |
